Screening data: PubChem BioAssay, several laboratories
Mtb bLac sens = beta-lactam sensitization of Mtb H37Rv, H37Rv | M. tuberculosis H37Rv growth with meropenem, percent inhibition | 330,000 tested, 0.27% active | inhibition, % at 25 µM;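 also: growth measured after seven days incubation then overnight dye step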
Mtb UGM inh = M. tuberculosis UGM enzyme inhibitors, primary screen, biochemical, fluorescence polarization, single point; purified UGM, fluorescence polarization probe displacement; inhibition, % at 10 µM; 320,000 tested, 0.06% active; AID 504406, 2011; in the data active = inhibition above about 10%, passing the limit was not always enough; inconclusive = no clear call, values can overlap the other calls
Mtb FBA inh = Mtb FBA enzyme inhibitors, primary screen, biochemical, fluorescence, strain H37Rv; Fructose-bisphosphate aldolase (Mycobacterium tuberculosis (strain ATCC 25618 / H37Rv)), …; purified M. tuberculosis FBA, fluorescence read-out; inhibition, % at 1 µM; 360,000 tested, 2.3% active; in the data active = inhibition above about 27%
GDH-TPI counter-1 = GDH-TPI coupling enzyme inhibitors, primary screen, artefact control for M. tuberculosis FBA inhibitor project, biochemical, absorbance, full deck; GDH-TPI coupled enzyme counterscreen, NADH absorbance; inhibition, % at 4.8 µM; 360,000 tested, 1.2% active; AID 588335, 2011; in the data active = inhibition above about 30%
RecA splice inh = Mtb RecA intein splicing inhibitors, primary screen, biochemical, fluorescence, HTS. Protein RecA (Mycobacterium tuberculosis (strain ATCC 25618 / H37Rv)), P9WHJ3. cell-free RecA intein splicing. inhibition, % (no concentration beside the values). 290,000 tested, 0.75% active. AID 2221, 2009; in the data active = inhibition above about 30%; inconclusive = no clear call, values can overlap the other calls
Rv3671c inh = Rv3671c serine protease inhibitors, primary screen, biochemical, fluorescence polarization, M. tuberculosis H37Rv; inhibition, % at 5.96 µM; 320,000 tested, 0.048% active; AID 2606, 2010; in the data active = inhibition above about 38%;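 also: extracellular domain of Rv3671c used as enzyme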
Target sequence (P9WHR9 whole entry, looked up, the tested form may be a part): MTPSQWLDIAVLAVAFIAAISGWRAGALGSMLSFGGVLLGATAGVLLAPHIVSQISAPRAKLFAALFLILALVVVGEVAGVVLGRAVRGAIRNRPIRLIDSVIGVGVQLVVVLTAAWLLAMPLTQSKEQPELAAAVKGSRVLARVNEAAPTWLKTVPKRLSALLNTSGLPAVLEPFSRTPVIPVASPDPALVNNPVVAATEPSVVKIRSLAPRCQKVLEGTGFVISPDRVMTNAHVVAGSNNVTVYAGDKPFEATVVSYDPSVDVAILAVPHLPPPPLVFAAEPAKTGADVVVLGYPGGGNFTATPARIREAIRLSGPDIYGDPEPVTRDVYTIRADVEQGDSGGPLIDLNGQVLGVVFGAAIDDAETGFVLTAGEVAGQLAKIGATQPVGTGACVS
Mtb FBA confirm = M. tuberculosis aldolase blockers, biochemical, fluorescence, strain H37Rv, confirmation | shares compounds with Mtb FBA inh | purified M. tuberculosis FBA, fluorescence read-out | inhibition, % at 1 µM | 5,600 tested, 78% active | AID 651616, 2012; in the data active = inhibition above about 27%
GDH-TPI counter-2 = GDH-TPI coupling enzyme inhibitors, artefact control for M. tuberculosis FBA inhibitor project, biochemical, fluorescence, high throughput. shares compounds with Mtb FBA inh. GDH-TPI coupled enzyme counterscreen. inhibition, % at 1 µM. 5,600 tested, 81% active. AID 652141, 2013; in the data active = inhibition above about 10%
GDH-TPI DR = GDH-TPI coupling enzyme inhibitors, dose response, artefact control for M. tuberculosis FBA inhibitor project, biochemical, fluorescence, IC50; shares compounds with Mtb FBA inh; GDH-TPI coupled enzyme assay, artifact counterscreen; IC50, µM; 170 tested, 79% active; AID 652145, 2013
Of the large screens only hits and unclear results are named; the others gave an inactive call (follow-up assays come after a bar, where shown). The list is not random: actives were taken first. Their share in the collection is about 4%. Unless noted, no rule for the calls is given here.

C/C=C1\COC(C(=O)NCCCN2CCCC2=O)(C(F)(F)F)C=C1C=C(C)C (stereo not given)	none
Cc1ccc(S(=O)(=O)Nc2nc(C)c(C(=O)NN)s2)cc1	none
N#Cc1nc(-c2ccccc2)oc1NCCN1CCCCC1	Mtb FBA inh 81 | Mtb FBA confirm 67 | GDH-TPI counter-2 68
Cc1csc2ncc(C(=O)Nc3ccon3)c(=O)n12	Mtb FBA inh 55 | Mtb FBA confirm 124 | GDH-TPI counter-2 105
CCN(CC)S(=O)(=O)c1ccc(C(=O)OCC(=O)Nc2ccc(-c3nc4ccc(C)cc4s3)cc2)cc1	Mtb FBA inh 28.3 | Mtb FBA confirm inactive | GDH-TPI counter-2 inactive
Nc1c(Cl)cc(Cl)cc1C(=O)OCC(=O)NC1CC1	Mtb FBA inh 84.2 | Mtb FBA confirm inactive | GDH-TPI counter-2 inactive
Oc1ccc(C=Nc2cccc3ccccc23)c(O)c1	Mtb FBA inh 62 | Mtb FBA confirm 132 | GDH-TPI counter-2 122
N#CC1=C(C2CC2)CC(c2ccccc2)C(C#N)=C1N (stereo not given)	Mtb FBA inh 33 | Mtb FBA confirm inactive | GDH-TPI counter-2 inactive | GDH-TPI DR inactive
CS(=O)(=O)c1cccc(C(=O)Nc2ccccc2Cc2ccccc2)c1	Mtb FBA inh 58 | Mtb FBA confirm 48 | GDH-TPI counter-2 inactive
CC(C)(O)C(=O)N=Nc1c(O)[nH]c2ccccc12	none
COc1cccc2cc(C(=O)NCC3CCCO3)c(=O)oc12 (stereo not given)	none
Cc1nc2ccccc2c(=O)n1-c1ccc(C(=O)O)cc1	none
COc1ccc(-c2csc(NC(=O)c3ccc(S(C)(=O)=O)cc3)n2)cc1	none
CC1=C(C(=O)N(C)C)CC(CC(=O)NCCc2ccccn2)C(=O)N1Cc1ccc(C(C)(C)C)cc1 (stereo not given)	none (no result: Mtb bLac sens, Mtb UGM inh, RecA splice inh, Rv3671c inh)
CCOC(=O)C1(C)CCN1C(=O)c1ccc(C(C)(C)C)cc1 (stereo not given)	none (no result: Mtb bLac sens, Mtb UGM inh, RecA splice inh, Rv3671c inh)
CCOC(=O)c1c(-c2ccccc2)oc2ccc(O)c(CN(C)C)c12	none
COC(=O)c1ccc(C(=O)OC)c(NS(=O)(=O)c2ccc(NC(C)=O)cc2)c1	Mtb FBA inh 34 | Mtb FBA confirm 71 | GDH-TPI counter-2 62
Cc1cc(=O)oc2cc(OCC(=O)N3CCN(C(=O)C4COc5ccccc5O4)CC3)ccc12 (stereo not given)	Mtb FBA inh 34.8 | Mtb FBA confirm active | GDH-TPI counter-2 active
CC1Cc2c([nH]c3ccccc23)C(=O)N1 (stereo not given)	Mtb FBA inh 32 | Mtb FBA confirm active | GDH-TPI counter-2 148
COc1ccc(CCNc2ncnc3c2[nH]c2cc(OC)c(OC)cc23)cc1OC	Mtb FBA inh 68 | Mtb FBA confirm 112 | GDH-TPI counter-2 101
CCOC(=O)c1n[nH]n2c1nc(=O)c1ccccc12	Mtb FBA inh 33 (no result: Rv3671c inh) | Mtb FBA confirm 116 | GDH-TPI counter-2 108
COc1c(Cl)cccc1-c1cn2ccc(C)cc2n1	Mtb FBA inh 38.2 | Mtb FBA confirm 36.1 | GDH-TPI counter-2 39.0
CCN(CC)C(=O)Cn1cc([N+](=O)[O-])cc1[N+](=O)[O-]	none (no result: Mtb bLac sens, Mtb UGM inh, RecA splice inh, Rv3671c inh)
Cc1nc2cc(-c3cccs3)[nH]n2c(=O)c1C	Mtb FBA inh 46 | Mtb FBA confirm inactive | GDH-TPI counter-2 inactive | GDH-TPI DR 5.7
CC1CCN(C(=O)CN2C(=O)C(=O)N(C)C2=O)c2ccccc2S1 (stereo not given)	none (no result: RecA splice inh)
O=C(Cc1cccs1)N=Nc1c(O)[nH]c2ccccc12	none
O=C(O)c1cc(S(=O)(=O)Nc2ccccc2C(=O)O)ccc1O	Mtb FBA inh 28.7 | Mtb FBA confirm inactive | GDH-TPI counter-2 inactive | GDH-TPI DR inactive
